Source: PubChem
Pol kappa inh-1 – inhibitors of human DNA polymerase kappa | Q9UBT6 | purified Pol kappa, fluorescent DNA synthesis assay, 10 min | Potency, µM (top dose mostly 107 µM), for the others: at the top dose activity, negative = inhibition, usual class: inhibitors | hit rate 0.53% among 400,000; also: potency is read from the fitted curve at half-maximal effect; % is scaled to controls: 0 for no effect and ±100 for the full control effect
Target sequence (Q9UBT6 whole entry, looked up): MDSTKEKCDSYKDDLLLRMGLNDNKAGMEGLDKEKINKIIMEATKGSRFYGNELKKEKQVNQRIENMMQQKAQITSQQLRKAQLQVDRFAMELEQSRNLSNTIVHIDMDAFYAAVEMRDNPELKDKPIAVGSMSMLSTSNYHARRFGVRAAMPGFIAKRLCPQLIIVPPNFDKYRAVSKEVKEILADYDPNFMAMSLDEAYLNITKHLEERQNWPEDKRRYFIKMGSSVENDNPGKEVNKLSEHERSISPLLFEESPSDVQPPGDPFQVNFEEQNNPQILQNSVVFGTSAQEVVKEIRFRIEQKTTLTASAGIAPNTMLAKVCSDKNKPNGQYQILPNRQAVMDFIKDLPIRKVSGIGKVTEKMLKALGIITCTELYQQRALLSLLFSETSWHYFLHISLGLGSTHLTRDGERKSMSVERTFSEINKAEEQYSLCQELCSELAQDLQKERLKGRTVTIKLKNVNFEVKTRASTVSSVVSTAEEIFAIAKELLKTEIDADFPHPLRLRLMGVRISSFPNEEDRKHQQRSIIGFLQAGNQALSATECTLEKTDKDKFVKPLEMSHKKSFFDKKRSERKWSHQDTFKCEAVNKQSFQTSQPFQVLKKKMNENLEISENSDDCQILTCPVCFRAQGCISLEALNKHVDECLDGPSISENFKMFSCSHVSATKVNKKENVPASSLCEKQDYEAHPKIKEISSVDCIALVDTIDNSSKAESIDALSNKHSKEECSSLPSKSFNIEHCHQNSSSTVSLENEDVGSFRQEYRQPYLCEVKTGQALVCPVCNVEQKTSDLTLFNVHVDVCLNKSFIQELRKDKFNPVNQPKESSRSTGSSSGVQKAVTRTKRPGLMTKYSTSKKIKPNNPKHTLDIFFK
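10 nM Pol kappa preincubated 15 min at room temperature with compounds, then reaction started with substrate at 50 nM final. Fluorescence read kinetically at 0 and 10 min; buffer-only wells served as negative control.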
WRN helicase inh – WRN helicase (human) inhibition | Q14191 | WRN helicase unwinding, fluorescent forked duplex, kinetic | Potency, µM (series often up to 114 µM), inactives show at the highest dose activity change, negative = inhibition, hits mostly inhibitors | hit rate 0.46% among 360,000; also: potency is read from the fitted curve at half-maximal effect; % is scaled to controls: 0 for no effect and ±100 for the full control effect; nearly all actives have a fitted effect of over 55% in size
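Screening of the MLSMR collection measured strand separation of a quenched forked DNA duplex (100 nM) by 20 nM WRN with 2 mM ATP, all final. Compounds were preincubated with enzyme 15 min at room temperature.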
Pol iota inh – blocks human DNA polymerase iota activity; hit rate 1% among 390,000; Potency, µM (top dose mostly 115 µM), for inactives: at the highest dose activity, negative = inhibition, most hits filed as inhibitors; Q9UNA4; Pol iota fluorescent replication assay, 10 min; also: potency is read from the fitted curve at half-maximal effect
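Fluorescent replication assay read twice, at 0 min and 10 min after adding 50 nM (final) substrate. Enzyme (10 nM) and compounds were first incubated 15 min at room temperature; enzyme-free buffer wells were negative controls.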
PI5P4K alpha inh – inhibitors of human PI5P4K alpha. P48426. PI5P4Kalpha enzyme, ADP-Glo luminescence, 60 min; stronger effect = lower value. max response, %. hit rate 1.2% among 330,000; active = max response of -50% or lower; inconclusive = between -30% and -50%; inactive = -30% or higher; also: value at the top dose of about 77 µM; % is scaled to controls: 0 for no effect and ±100 for the full control effect
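Compounds were pin-transferred onto PI5P4Kalpha and substrate in HEPES pH 7.4 buffer with EGTA, CHAPS and 5% DMSO. ATP (5 microM final) started the reaction, which ran 60 minutes at room temperature before ADP-Glo detection.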
Pol eta inh-1 – inhibitors of human DNA polymerase eta; Q9Y253; recombinant Pol eta, fluorescent DNA replication assay; Potency, µM (doses to about 114 µM), inactives show top-dose activity change, negative = inhibition, usual class: inhibitors; hit rate 1.2% among 390,000; also: potency is read from the fitted curve at half-maximal effect; % is scaled to controls: 0 for no effect and ±100 for the full control effect
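Fluorescent replication assay: 50 nM final substrate added after a 15 min room-temperature compound preincubation with 10 nM enzyme. Signal taken at 0 min and again at 10 min.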
Pol beta inh – DNA polymerase beta (human) inhibition | Potency, µM (series often up to 114 µM), for inactives: at the highest dose activity change, negative = inhibition, most hits filed as inhibitors | AID 485314 | P06746 | hit rate 1.3% among 340,000 | Pol beta primer extension/strand displacement, fluorescence kinetic; also: potency is read from the fitted curve at half-maximal effect; % is scaled to controls: 0 for no effect and ±100 for the full control effect
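Preincubation: enzyme (10 nM) with compound, 15 min, RT. Reaction: substrate added to 50 nM final. Reads: 0 and 10 min. Analysis: normalized, Hill fit.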
PGK validate – validation of Trypanosoma brucei phosphoglycerate kinase inhibitors; shares compounds with Pol kappa inh-1; TbPGK coupled GAPDH assay, Kinase-Glo luminescence; Potency, µM (doses to about 57.5 µM), without a hit: at the top dose activity change, negative = inhibition, usual class: inhibitors; hit rate 79% among 500; also: potency is read from the fitted curve at half-maximal effect; % is scaled to controls: 0 for no effect and ±100 for the full control effect; nearly all actives have a fitted effect of over 65% in size
POLI cherry-pick – Human Pol iota inhibitor confirmatory assay. shares compounds with Pol kappa inh-1. Pol iota primer extension, TAMRA/BHQ fluorescence. Potency, µM, most hits filed as inhibitors. hit rate 77% among 1,500; also: potency is read from the fitted curve at half-maximal effect
Pol kappa inh-2 – Pol kappa (human) inhibition, cherry-pick confirmation; shares compounds with Pol eta inh-1; purified Pol-kappa, fluorescent strand-displacement substrate; Potency, µM, actives largely listed as inhibitors; hit rate 76% among 920; AID 720501; also: potency is read from the fitted curve at half-maximal effect
Pol eta inh-2 – confirmation of human DNA polymerase eta inhibitors; shares compounds with Pol eta inh-1; Potency, µM, hits mostly inhibitors; hit rate 64% among 2,600; Pol eta primer extension, TAMRA/BHQ fluorescence, 10 min; also: potency is read from the fitted curve at half-maximal effect
The depositor's hits bear a star; ? = inconclusive; . = not tested or not shown; [ ] = dose if it differs, or a comment. This is a sample that favours compounds with a hit; in the whole collection about 2.8% have one here. Unless noted, calls follow the shape of the dose curve; as a rule, active = well fitted curve in the direction sought with a large enough effect; inconclusive = small, poorly fitted or top-dose-only effect, or another doubt; inactive = no such curve, though single readings can be large; an effect the other way counts as inactive or inconclusive.

SMILES	Pol kappa inh-1	WRN helicase inh	Pol iota inh	PI5P4K alpha inh	Pol eta inh-1	Pol beta inh	POLI cherry-pick	Pol eta inh-2	others
CCOC(=O)C1=C(COC(=O)C(CC)Oc2ccccc2)NC(=O)NC1C (stereo unspecified)	-2%	1%	11%	3	-13%	.	.	.
O=C(/C=C/c1ccco1)NC1=NCCS1	-21%	-23%[57.1 µM]	?	-7	8%	-13%	.	.
CN(CCC#N)C(=O)COC(=O)c1c2c(nc3ccccc13)/C(=C\c1ccco1)CC2	22µM*	?	4µM*	?	11µM*	.	17*	34*
CC(=O)Nc1nnc(SCc2cc(=O)c3cc(C)ccc3[nH]2)s1	-3%[60.1 µM]	.	79µM*	.	50µM*	40µM*	67*	?	Pol kappa inh-2=17*
O=[N+]([O-])c1ccc(CSc2ccc(S(=O)(=O)N3CCCCCC3)cn2)cc1	-6%	-1%	8%	2	-9%	.	.	.
CCN(CC)CCOC(=O)c1ccc(NC(=O)c2nn(-c3ccc(C)cc3)c(=O)c3c2c2ccccc2n3C)cc1	-7%	.	?	.	79µM*	7.9µM*	?	?	Pol kappa inh-2=?
Cc1ccc(S(=O)(=O)Oc2ccc(/C=C3\C(=N)N4N=C(S(C)(=O)=O)SC4=NC3=O)cc2)cc1	-26%	?	16µM*	-57*	20µM*	?	?	76*
O=C(CSc1nnc(SCc2ccc(Cl)cc2)s1)N/N=C/c1c[nH]c2ccccc12	?	?	10µM*	-14	3.2µM*	8.9µM*	8.4*	19*
Cc1ccccc1/C=N/Nc1nc2ccccc2[nH]1	-12%	-11%	13%	4	0%	0%	.	.
COc1cccc(-c2ccc3nnc(SCC(=O)Nc4ccc(NC(C)=O)cc4)n3n2)c1	-11%	?	?	-4	?	.	?	?
CCOc1ccc(CCNC(=O)c2cnc3sc(N4CCC(C)CC4)nn3c2=O)cc1	-2%	.	?	.	7%	-3%	.	.
CC(C1SC(=S)NC1=O)C1SC(=S)NC1=O (stereo unspecified)	.	?	.	-78*	5µM*	.	42*	9.5*	Pol kappa inh-2=17*
c1ccc2oc(-c3ccc(Nc4nc(N5CCCC5)nc(N5CCOCC5)n4)cc3)nc2c1	.	.	.	.	.	15%	.	.
Cc1cc(C)c(S(=O)(=O)Nc2ccnc(-c3cccnc3)n2)c(C)c1	6%	6%	14%	-1	-3%	2%	.	.
COc1ccccc1NC(=O)COC(=O)c1cc2c(s1)CCC2	?	?	32µM*	?	20µM*	.	75*	76*	Pol kappa inh-2=?
COc1ccc(-c2cnnc(N/N=C/c3ccc(O)c(O)c3)n2)cc1	25µM*	?	8.9µM*	-14	20µM*	3.5µM*	47*	30*
CCN(c1ccc(NC(=O)COC(=O)/C=C/c2ccco2)cc1)C(C)C	-5%	3%	3%	1	-23%	.	.	.
O=C(COC(=O)c1cncc(Br)c1)NCc1ccco1	79µM*	50µM*	?	-21	10µM*	22µM*	24*	?	Pol kappa inh-2=24*
CCCCN(CCCC)C(=O)c1nsnc1-c1ccccc1O	-7%	-5%	?	.	-17%	-12%	.	.
CC(=O)c1ccc(NC(=O)CN2C(=O)CCc3cc(S(=O)(=O)N4CCC(C)CC4)ccc32)cc1	-10%[60.1 µM]	.	?	.	25µM*	35µM*	53*	38*	Pol kappa inh-2=?
O=C(CSc1nnc(SCc2ccccc2)s1)N/N=C/C=C/c1ccco1	25µM*	40µM*	14µM*	-96*	2.8µM*	10µM*	15*	19*	Pol kappa inh-2=15*
O=C(COC(=O)c1c2c(nc3ccccc13)/C(=C\c1ccco1)CC2)NC1CCCC1	22µM*	45µM*	6.3µM*	-55*	3.5µM*	.	19*	27*	Pol kappa inh-2=12*
CCOc1cc(/C=C2\C(=N)N3N=C(S(C)(=O)=O)SC3=NC2=O)ccc1OCCOc1cccc(OC)c1	-21%	56µM*	?	-80*	28µM*	?	?	85*	Pol kappa inh-2=75*
Cc1ccc(C)c(N2CCN(C(=O)c3ccc4nc(-c5ccco5)c(-c5ccco5)nc4c3)CC2)c1	-12%	-31%	?	.	-15%	-18%	.	.
Cc1c(C(=O)O)sc2nc(/C=C/c3ccccc3OC(F)F)[nH]c(=O)c12	-1%	-4%[11.6 µM]	?	-63*	?	40µM*	75*	?
SMILES	Pol kappa inh-1	WRN helicase inh	Pol iota inh	PI5P4K alpha inh	Pol eta inh-1	Pol beta inh	POLI cherry-pick	Pol eta inh-2	others
COC(=O)C1=C(C)N(CCc2ccccc2)C(=O)/C1=C\c1ccco1	-13%	-4%	-1%	2	-17%	-15%	.	.
Cc1[nH][nH]c(=O)c1C(c1ccc(-c2ccc(C(=O)O)cc2)o1)c1c(C)[nH][nH]c1=O	-34%	?	4.5µM*	?	?	25µM*	60*	?
CCOC(=O)C1CCN(c2cc3c(cc2NC(=O)c2ccccc2)n(C)c(=O)n3C)CC1	11%	0%	34%	13	-10%	5%	.	.
Cc1c(C(=O)O)sc2nc(CSc3ncc(C(F)(F)F)cc3Cl)[nH]c(=O)c12	-19%	-19%	?	?	32µM*	40µM*	?	67*
O=C(CN(CC1CCCO1)C(=O)CCC(=O)Nc1ccccn1)NCC1CCCO1 (stereo unspecified)	-2%	7%	19%	-7	-14%	18%	.	.
CC(=O)Nc1ccn(C2OC(C(COC(C)=O)NC(=O)C(Cc3ccccc3)NC(=O)OC(C)(C)C)C(OC(C)=O)C2OC(C)=O)c(=O)n1 (stereo unspecified)	-3%	.	11%	.	.	.	.	.
O=c1cc(Br)c(O)c(Br)cc1Br	50µM*	?	4.5µM*	?	18µM*	.	?	60*
Cc1ccc(S(=O)(=O)/N=C2/NC(=O)/C(=C\c3ccccc3)S2)cc1	-17%	?	-20%	-18	?	.	.	.
CN(C)c1ccc(C(C(=O)NC2CCCCC2)N(Cc2ccco2)C(=O)c2snc(C(N)=O)c2N)cc1 (stereo unspecified)	-15%	0%	129%	-5	-12%	18%	.	.
CCN(CC)C(=O)c1cccc(-c2csc(C(C)(NC(C)=O)c3ccc(OC)cc3)n2)c1 (stereo unspecified)	.	0%	.	-5	.	.	.	.
Cc1ccc(C(=O)O)cc1-c1ccc(C=C2C(=O)c3ccccc3C2=O)o1	79µM*	-33%[11.6 µM]	?	-23	7.9µM*	32µM*	42*	27*
CC1(c2ccccc2Cl)NC(=O)N(CC(=O)Nc2ccc3c(c2)OCO3)C1=O (stereo unspecified)	-16%	12%	122%	-18	8%	13%	.	.
